Values joined by “and” are separate entries in the source; they are usually repeats but may differ in a detail not shown here. Equal entries are not always repeated.
Columns and labels:
[1] = target: Serine/threonine-protein kinase PAK 6 (Homo sapiens) (UniProt Q9NQU5); details: at 1 µM;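 note: values are mean percent inhibition of PAK6 kinase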
[2] = system: Tyrosine-protein kinase ABL1 (Homo sapiens), P00519 [E255K]; details: at 0.1 µM
[3] = system: Tyrosine-protein kinase ABL1 (Homo sapiens), P00519 [E255K]; details: at 1 µM
[4] = system: Tyrosine-protein kinase ABL1 (Homo sapiens), P00519 [H396P]; details: at 0.1 µM
[5] = system: Tyrosine-protein kinase ABL1 (Homo sapiens), P00519 [H396P]; details: at 1 µM
[6] = system: Tyrosine-protein kinase ABL1 (Homo sapiens), P00519 [M351T]; details: at 0.1 µM
[7] = system: Tyrosine-protein kinase ABL1 (Homo sapiens), P00519 [M351T]; details: at 1 µM
[8] = system: Tyrosine-protein kinase ABL1 (Homo sapiens), P00519 [Q252H]; details: at 0.1 µM
[9] = system: Tyrosine-protein kinase ABL1 (Homo sapiens), P00519 [Q252H]; details: at 1 µM
[10] = system: Tyrosine-protein kinase ABL1 (Homo sapiens), P00519 [T315I]; details: at 0.1 µM

Sequence of Serine/threonine-protein kinase PAK 6 (Homo sapiens) (Q9NQU5 whole entry, looked up): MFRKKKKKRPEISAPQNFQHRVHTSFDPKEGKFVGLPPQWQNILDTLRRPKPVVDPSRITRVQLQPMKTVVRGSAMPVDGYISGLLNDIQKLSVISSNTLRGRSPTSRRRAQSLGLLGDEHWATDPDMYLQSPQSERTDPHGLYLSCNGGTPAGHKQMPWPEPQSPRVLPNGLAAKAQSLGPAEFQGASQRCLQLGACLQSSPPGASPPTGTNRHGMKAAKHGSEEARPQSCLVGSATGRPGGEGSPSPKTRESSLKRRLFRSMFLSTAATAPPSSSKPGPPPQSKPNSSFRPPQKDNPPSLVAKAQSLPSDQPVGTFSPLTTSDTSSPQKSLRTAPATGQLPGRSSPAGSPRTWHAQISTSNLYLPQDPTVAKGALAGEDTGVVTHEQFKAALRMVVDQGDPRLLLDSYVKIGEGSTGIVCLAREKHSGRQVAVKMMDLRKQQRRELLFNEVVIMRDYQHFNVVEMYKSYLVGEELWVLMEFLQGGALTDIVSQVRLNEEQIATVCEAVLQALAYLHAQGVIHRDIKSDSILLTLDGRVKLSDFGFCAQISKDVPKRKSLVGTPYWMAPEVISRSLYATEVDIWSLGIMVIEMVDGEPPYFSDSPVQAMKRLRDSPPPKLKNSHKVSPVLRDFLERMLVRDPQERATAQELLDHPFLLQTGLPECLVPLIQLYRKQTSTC

SMILES	inhibition [1]	inhibition [2]	inhibition [3]	inhibition [4]	inhibition [5]	inhibition [6]	inhibition [7]	inhibition [8]	inhibition [9]	inhibition [10]
Cc1cc(O)cc(C)c1/C=C/c1cncc(C(=O)OC(C)(C)C)c1	-0.98%	4.42%	21.6%	7.59%	35%	9.08%	46%	11.7%	52.5%	1.3%
c1ccc(-c2n[nH]cc2-c2ccnc(-c3ccc(OCCn4ccnc4)cc3)c2)nc1	-6.97%	23.1%	71.2%	46.9%	88.1%	43.8%	87.2%	25.9%	73.4%	3%
CS(=O)(=O)Nc1ccc(-c2ccc3c(NC(=O)C4CC4)n[nH]c3c2)cc1	5.45%	2.53%	5.92%	4.24%	17.5%	4.89%	20.3%	4.73%	9.35%	4.61%
Cc1c2ccc(N(C)c3ccnc(Nc4cccc(S(N)(=O)=O)c4)n3)cc2nn1C	-6.14%	19.6%	67.6%	37.9%	81.6%	39.5%	84.8%	42.9%	83.6%	11.3%
CCS(=O)(=O)c1ccc(OC)c(Nc2ncc(-c3cccc(F)c3)o2)c1	-6.17%	30.8%	80.4%	40.8%	85.8%	38.6%	85%	41.9%	86.4%	4.78%
Nc1nccc(-c2c(-c3ccc(F)cc3)ncn2C2CCNCC2)n1	-8.13% and -0.6%	-2.24% and 1.83%	-1.66% and 0.75%	-1.77% and 0.86%	3.78% and 0.72%	-2.76% and 1.38%	4.44% and 1.12%	-0.74% and -0.69%	4.57% and 2.57%	-3.43% and 2.15%
Cn1c(-c2nonc2N)nc2cnccc21	0.39%	2.74%	1.01%	2.83%	2.87%	1.44%	2.81%	2.07%	1.71%	0.03%
COc1ccc(-c2nn3ncccc3c2-c2ccnc(Nc3ccc(F)c(F)c3)n2)cc1	-1.89%	3.61%	10.3%	4.57%	22.8%	17%	58.1%	12.2%	47.4%	5.18%
O=C(O[C@H]1CN[C@H](C#Cc2cc3ncnc(Nc4ccc5c(ccn5Cc5cc(F)ccc5F)c4)c3s2)C1)N1CCOCC1	-0.57%	1.52%	3.53%	4.04%	8.92%	1.92%	3.98%	3.74%	3.88%	3.97%
Cc1nnc(-c2cccc(-c3ccc(C(=O)NCC4CC4)cc3)c2)o1	-1.37%	4.38%	4.87%	4.09%	6.67%	2.13%	5.6%	4.31%	5.92%	4.43%
Cc1cc(O)cc(C)c1/C=C/c1cncc(C(N)=O)c1	10.6%	15.7%	61%	20.4%	70.1%	18.5%	69%	18.7%	67.5%	2.31%
COc1ccc2ncn(-c3cc(O[C@H](C)c4ccccc4C(F)(F)F)c(C(N)=O)s3)c2c1	-8.65%	-0.4%	-1.92%	-0.02%	2.03%	0.8%	1.91%	-0.3%	2.05%	0.03%
CS(=O)(=O)CCNCc1ccoc1-c1ccc2ncnc(Nc3ccc(OCc4ccccc4)cc3)c2c1	-2.12%	-3.3%	0.24%	0.81%	-0.01%	0.87%	-0.25%	1.54%	1.56%	1.58%
COc1cccc(Nc2nccc(-c3cnn4ncccc34)n2)c1	5.36%	5.54%	23.1%	8.68%	41.2%	8.35%	45%	9.38%	46.5%	3.94%
CN1CCC(C(=O)Nc2n[nH]c3nc(-c4ccc(O)cc4)c(Br)cc23)CC1	-4.52%	2.77% and -0.12%	13.4% and 6.5%	4.9% and 3.81%	15.7% and 13.9%	1.55% and 2.92%	13.9% and 9.89%	3.16% and 3.78%	17.1% and 15.7%	2.49% and 2.76%
CC1(C)CC(n2cnc(-c3ccc(F)cc3)c2-c2ccnc(N)n2)CC(C)(C)N1	-4.18%	1.94%	2.09%	0.18%	0.59%	2.43%	0.27%	0.65%	0.31%	1.92%

SMILES	inhibition [1]	inhibition [2]	inhibition [3]	inhibition [4]	inhibition [5]	inhibition [6]	inhibition [7]	inhibition [8]	inhibition [9]	inhibition [10]
c1cnn2ncc(-c3ccnc(NCCCN4CCOCC4)n3)c2c1	-5.92%	1.77%	1.98%	3.45%	3.75%	1.48%	0.71%	3.41%	2.1%	2.37%
CN(c1ccc(NC(=O)NCCN2CCOCC2)cc1)c1ccnc(Nc2ccc(CS(C)(=O)=O)cc2)n1	9.1%	2.54%	14.2%	4.8%	26.3%	3.59%	36.8%	8.57%	39.3%	6.6%
CNC(=O)c1sc(-n2cnc3cc(OC)c(OC)cc32)cc1OCc1ccccc1C(F)(F)F	-4.28%	1.88%	9.07%	3.16%	10.5%	0.2%	6.66%	4.26%	7.88%	1.96%
CS(=O)(=O)CCNCc1ccc(-c2ccc3ncnc(Nc4ccc(OCc5cccc(C(F)(F)F)c5)cc4)c3c2)o1	-8.87%	0.33%	2.52%	3.55%	4.29%	-0.21%	1.37%	3.36%	4.5%	1.82%
Nc1nonc1-c1nc2cnccc2n1C1CC1	7.32% and -5.94%	2.67% and 0.93%	3.5% and 4.4%	2.21% and 2.04%	0.55% and 1.2%	0.52% and -0.88%	-0.96% and 2.63%	4.06% and 0.83%	3.65% and 2.84%	2.85% and 1.97%
COC(=O)Nc1nc2ccc(Oc3ccc(NC(=O)Nc4cc(C(F)(F)F)ccc4F)cc3)cc2s1	-8.13%	17.2%	66.8%	65.9%	92.3%	76.6%	93.3%	75.1%	91.4%	78.8%
CN1CCN(Cc2ccc(-c3cc4ncnc(Nc5ccc(OCc6cccc(F)c6)c(Cl)c5)c4s3)o2)CC1	-4.15% and 3.43%	2.21% and 2.71%	7.15% and 8.4%	4.73% and 6.21%	14.3% and 18%	1.3% and 4.75%	14.7% and 17.9%	4.48% and 6.29%	16.1% and 20.9%	3.33% and 5.07%
CC1=C(C(=O)Nc2ccc3[nH]nc(C)c3c2)C(c2ccc(C(F)(F)F)cc2)CC(=O)N1 (stereo not given)	6.01%	2.57%	3.48%	4.06%	4.03%	1.49%	4.65%	4.49%	3.3%	3.82%
COc1cc2c(cc1Nc1nc(Nc3cccc(F)c3C(N)=O)c3cc[nH]c3n1)N(C(=O)CN1CCN(C(C)C)CC1)CC2	-0.05%	-0.8%	-0.74%	-1.59%	0.65%	-1.33%	2.97%	-0.13%	3.8%	-0.82%
CCN1CCC(C(=O)Nc2n[nH]c3nnc(-c4cccc(F)c4F)cc23)CC1	-6.98%	-0.54%	0.15%	0.08%	-0.56%	-0.54%	-0.16%	-1.28%	-1.04%	0.53%
O=C(O[C@H]1CN[C@H](C#Cc2cc3ncnc(Nc4ccc(OCc5cccc(F)c5)c(Cl)c4)c3s2)C1)N1CCOCC1	-5.21%	0.66%	4.53%	3.67%	5.92%	2.25%	4.53%	3.47%	2.92%	4.04%
COc1cc(Nc2ncc(-c3ccccc3)o2)cc(OC)c1	-4.99%	5.8%	23.1%	9.34%	39.7%	8.13%	41.1%	9.25%	33.6%	4.18%
COc1cccc(-n2ncc3c(N/N=C/c4ccc(C(=O)NCCN(C)C)cc4)ncnc32)c1	12.9%	92.1%	94.7%	93.9%	95%	92.3%	95.5%	94.2%	95.4%	84.6%
COc1cc(N2CCN(C(C)C)CC2)ccc1Nc1nc(Nc2cccc3ncccc23)c2cc[nH]c2n1	-4.19%	0.09%	0.59%	2.17%	3.86%	2.31%	3.99%	1.61%	3.51%	1.61%
FC(F)(F)CNc1nccc(-c2cnn3ncccc23)n1	-2.36%	6.33%	1.46%	2.61%	2.38%	0.25%	0.76%	1.08%	1.59%	0.06%
